Results filed as inconclusive are left out. A call without a number means that no potency is given here. Calls of active or inactive are those of the source. Calls follow the shape of the dose curve; as a rule, active = well fitted activation curve with a large enough effect; inconclusive = small, poorly fitted or top-dose-only effect; inactive = flat fitted curve, though single readings scatter.
Experiment: qHTS for H2AX Agonists against the NCATS CANVASS Library (AID 1347378)
Settings: CHO-K1 H2AX phosphorylation, HTRF TR-FRET, 3 h; series mostly up to 76.9 µM
Description: Natural products and their derivatives continue to be wellsprings of nascent therapeutic potential. However, many laboratories have limited resources for biological evaluation, leaving their previously isolated or synthesized compounds largely or completely untested. To address this issue, the Canvass library of natural products was assembled (https://tripod.nih.gov/canvass), in collaboration with academic and industry researchers, for quantitative high-throughput screening (qHTS) across a diverse set of cell-based and biochemical assays. The pure (>85% purity by liquid chromatography/mass spectrometry [LC/MS]) Canvass library of 346 natural products were submitted by 45 academic laboratories and companies around the world. We collected pure natural products to circumvent deconvolution and structure elucidation due to time and resource limitations. The library was formatted into 1536-well plates and evaluated in 50 qHTS (in an 11-pnt concentration series) bioassays with broad scope of disease-relevant mechanisms. The resulting data set from 50 different assays was then systematically analyzed to identify overall trends and specific natural products with interesting biological activities. Reported herein are the results of each individual qHTS and their corresponding assay protocol. This assay determines the levels of phospho-H2AX in cell lysates of Chinese hamster ovary CHO cells. It is based on time resolved fluorescence resonance energy transfer (TR-FRET). Two anti-H2AX antibodies are labeled with europium cryptate and d2, respectively. The increase of FRET levels is proportional to the concentration of phosphorylated H2AX. The results were expressed as the ratio of 665/615 nm emissions. National Center for Advancing Translational Sciences (NCATS), Rockville, MD National Institute of Health (NIH), Bethesda, Maryland
H2AX assay protocol: The CHO-K1 cells suspended in culture medium containing 10% FBS were dispensed at 1000 cells/ 3 ul/well in 1536-well white wall/solid bottom plates (Greiner Bio-One North America, NC) using a Multidrop Combi (Thermo Fisher Scientific Inc., Waltham, MA). After the assay plates were incubated at 37C overnight, 23 nl of compounds at 15 concentrations (from 5-48 columns) or positive control (from 1 to 4 columns) were transferred to the assay plates using a Pintool station (Wako, San Diego, CA) into each well resulting in a final DMSO concentration of 0.76%. After 3hr incubation at 37C, 1 uL/well Supplemented Lysis buffer (diluted 100 fold blocking reagent in lysis buffer) (HTRF Phospho-H2A.X (S139) Assay kit from Cisbio US Inc., Bedford, MA) was added using a Flying Reagent Dispenser (FRD) (Aurora Discovery, CA). After 10sec spin at 1000 rpm in a plate centrifuge, the assay plates were incubated at room temperature for 30 min. Then followed by the addition of 1 uL/well detection buffer (containing a mixture of two antibodies, one labeled with cryptate, Anti pH2AX (S139)-K and another labeled with d2, Anti H2AX-d2) using FRD. After incubation at room temperature for 24 hr, the time resolved fluorescence at excitation 320 nm and emissions at 665 nm and 620 nm was measured using an Envision plate reader (PerkinElmer, Waltham, MA).
Potency is read from the fitted curve at half-maximal effect.

| Structure (SMILES) | Potency |
| --- | --- |
| COc1ccc2c(c1)[nH]c1c(C)nccc12 | inactive |
| c1ccc2c3c([nH]c2c1)CNCC3 | inactive |
| CC[N@@+]1([O-])C[C@]2(C)CC[C@@H](O)[C@@]34C5C[C@H]6CC[C@@]5(C(C[C@H]23)C41)[C@H](O)[C@@]6(O)CO (stereo partly specified) | inactive |
| C[C@]12CC(O)C3[C@@H](CCC4C[C@@H](O)CC[C@@]43CO)[C@@]1(O)CCC2C1=CC(=O)OC1 (stereo partly specified) | inactive |
| CC(=O)N[C@H]1CCN2CCC[C@H]12 | inactive |
| CCCC[C@@H]1CC[C@H]2CCCC(CCC)N12 (stereo partly specified) | inactive |
| CC1=CC(=O)C2=C(C)C[C@H](O)[C@@H]3[C@H](OC(=O)[C@@H]3C)[C@@H]12 | inactive |
| COc1ccc(C23Oc4cc(OC)cc(OC)c4[C@](O)([C@H](c4ccccc4)C2C(=O)NCCCCNC(=O)c2ccccc2)[C@@H]3O)cc1 (stereo partly specified) | inactive |
| COc1ccc2c3c([nH]c2c1)C(C)=NCC3 | inactive |
| CCN1C[C@]2(C)CC[C@H](O)[C@]34C1C(C[C@H]23)[C@@]12CC[C@H](CC14)[C@](O)(COC(=O)c1ccc(OC)c(OC)c1)[C@H]2O (stereo partly specified) | inactive |
| CN1C(=O)[C@]23CC4C(C)(C)[C@@]5(C[C@@]41CN2CC[C@@]3(C)O)C(=O)Nc1c5ccc2c1OC=CC(C)(C)O2 (stereo partly specified) | inactive |
| NCCc1ccccc1 | inactive |
| CN(C)Cc1c[nH]c2ccccc12 | inactive |
| CO[C@H](c1ccccc1)[C@H]1NC(=O)C(C)NC(=O)C(C[C@@H](C)CO)N(C)C(=O)[C@@H](C(O)c2cn(C(C)(C)C3CO3)c3ccccc23)NC(=O)C(C(C)C=C(C)C)NC(=O)C(CC(C)C)N(C)C(=O)C(C(C)C)NC1=O (stereo partly specified) | inactive |
| CC1=CC2CC[C@@H]3[C@@H](C)C[C@H](C)[C@@H](C1)N23 (stereo partly specified) | inactive |
| CNCCc1ccc(O)cc1 | inactive |

| Structure (SMILES) | Potency |
| --- | --- |
| CC=C1CN(C=O)[C@H]2C[C@@H]1[C@@H](C(=O)OC)[C@@]13CCOC21Nc1ccccc13 (stereo partly specified) | inactive |
| CC[C@@H]1CN2CC[C@@]3(O)C(=Nc4cccc(OC)c43)[C@@H]2C[C@@H]1/C(=C\OC)C(=O)OC | inactive |
| CO[C@@H](/C=C/CC/C=C/C(=O)O)[C@@H](O)[C@H](C)[C@@H](O)/C(C)=C/[C@H](C)C(=O)CCCC1CC(=O)NC(=O)C1 | inactive |
| COC(=O)C1=C2Nc3ccccc3[C@@]23CCN2CC(C(C)=O)C1C[C@H]23 (stereo partly specified) | inactive |
| CCC[C@H]1CC[C@H]2[C@H](C)CCC[C@H]2N1 | inactive |
| C/C=C1/CN2CC[C@]34C(=Nc5ccccc53)[C@@H]2C[C@@H]1[C@H]4C(=O)OC | inactive |
| CCN1C[C@]2(C)CC[C@@H](O)[C@]34C1[C@H](C[C@H]23)C12CCC(CC14)[C@](O)(CO)[C@H]2O (stereo partly specified) | inactive |
| CO[C@@H](/C=C/CC/C=C/C(=O)O)[C@@H](O)[C@H](C)/C=C(\C)[C@@H](O)[C@H](C)C(=O)CCCC1CC(=O)NC(=O)C1 | inactive |
| C=C1[C@@H](C)[C@H]2[C@H](Cc3ccccc3)NC(=O)[C@]23OC(=O)/C=C/[C@H](O)CCC[C@@H](C)C/C=C/[C@H]3[C@@H]1O | inactive |
| CCCCC[C@@H]1OC(=O)[C@@H](C)N(C)C(=O)[C@H](CCCCC)OC(=O)C(C)N(C)C(=O)[C@H](CCCCC)OC(=O)[C@@H](C)N(C)C(=O)[C@H](CCCCC)OC(=O)C(C)N(C)C1=O (stereo partly specified) | inactive |
| O=C(c1ccccc1O)c1[nH]c(Cl)c(Cl)c1-n1c(C(=O)c2ccccc2O)cc(Cl)c1Cl | inactive |
| C[C@@H]1CC[C@@H](c2ccoc2)N2C[C@@]3(CC[C@@H]12)CS[C@@]1(CC[C@H]2[C@H](C)CC[C@@H](c4ccoc4)N2[C@@H]1O)C3 | 10.9 µM (active) |
| CNCCc1c[nH]c2ccccc12 | inactive |
| CCC(=O)CCCCC[C@@H]1NC(=O)[C@H]2CCCCN2C(=O)[C@H]([C@@H](C)CC)NC(=O)[C@H](Cc2cn(OC)c3ccccc23)NC1=O | inactive |
| CNCCc1ccccc1 | inactive |
